This is an account of results in PubChem BioAssay (NCATS).

Each structure is given as a SMILES string. “And” between values parts separate entries of the source, which are not always exact repeats. Identical values can stand only once. Inconclusive results are not listed. Where a structure was tested more than once in an assay, its records may differ in their call. The source made the active and inactive calls. Unless noted, calls come from the whole dose curve. Where only a bound is given, the exact number is not on record here.

The target of experiment [1] is Lysosomal acid glucosylceramidase (Homo sapiens) (UniProt P04062). The experiment can be described thus: Glucocerebrosidase-p2 (AID 348; in the data active = potency below about 10 µM; note: potency is the fitted concentration of half-maximal effect). Conditions: purified GBA, blue fluorogenic substrate, 40 min. Summed up: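 Normal human glucocerebrosidase (0.2 nM) with blue fluorogenic substrate (80 uM final) in citrate/phosphate pH 5.9 with 10mM sodium taurocholate, 0.01% tween-20; 40 min RT, NaOH/glycine stop; fluorescence Ex 365/Em 440; AC50 from a titration from 0.6 nM upwards.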

Experiment [2] addresses Cytochrome P450 1A2 (Homo sapiens) (UniProt P05177). Description: p450-cyp1a2 (AID 410).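 For activity change, negative = inhibition: -100% = full effect of reference inhibitor.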 Note: potency is the fitted concentration of half-maximal effect. Conditions: recombinant CYP1A2, luciferin-ME demethylation, luminescence; series mostly up to 57 µM. Put shortly:
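20nM CYP1A2, 100uM Luciferin-ME (=Km), 100mM KPO4; cpd 10 min RT; +NADPH regen, 60 min RT; stop/detect 20 min; luminescence. Normalized to furafylline 57 uM = full inhibition.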

Experiment [3] in a line: Stat Signaling Pathway (AID 446; active = well fitted curve in either direction with a large enough effect, not every such curve was filed as active;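 note: ME-180 cervical cancer cells given 40 pM IL-6 alongside compound; SIE-controlled beta-lactamase reporter measured as 460/530 nm FRET emission ratio; % is set by controls: 0 for no effect and ±100 for the full control effect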). The following applies: ME-180 SIE beta-lactamase reporter, IL-6 stimulated, 5 h; series mostly up to 17.2 µM. Summed up: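 Compound effects on IL-6-induced STAT reporter activity were measured in ME-180 cells. After overnight culture, cells were co-treated with 40 pM IL-6 for 5 hrs before beta-lactamase substrate loading at room temperature.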

Experiment [4] is described as follows: AP1 Signaling Pathway (AID 357; active = well fitted curve in either direction with a large enough effect, not every such curve was filed as active;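 note: ME-180 reporter cells stimulated with EGF at its EC50 level; % is set by controls: 0 for no effect and ±100 for the full control effect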). Conditions: ME-180 (cervical carcinoma) AP-1-bla reporter, EGF-induced, beta-lactamase ratio, 5 h; series mostly up to 17.2 µM. Put shortly: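 A ratiometric CCF4 readout (405 nm excitation; 460 and 530 nm emission) quantified AP-1-driven beta-lactamase in ME-180 cells after 5 h with compound and EC50 EGF; AC50 values were derived for activators and inhibitors.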

A short description of experiment [5]: NFAT Signaling Pathway (AID 444; active = well fitted curve in either direction with a large enough effect, not every such curve was filed as active;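 note: carbachol stimulus at about its EC50 of 1 µM final; % is set by controls: 0 for no effect and ±100 for the full control effect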). Conditions: Jurkat NFAT-bla M1, carbachol, beta-lactamase ratio, 5 h. Put shortly:
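Jurkat cells carrying an NFAT-driven β-lactamase reporter and co-transfected muscarinic M1 receptor were treated with compound plus carbachol (1 uM final, an EC50 level) for 5 h at 37 °C. CCF4 loading followed for 1 h at RT; 460/530 nm ratio gave %activity.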

A short description of experiment [6]: Cell Viability - BJ (AID 421).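 Note: potency is the fitted concentration of half-maximal effect; cells exposed to compound for 40 hours at 37 °C before readout.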 The following applies: BJ fibroblast viability, qHTS. Summed up: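 Luminescent ATP signal (CellTiter-Glo, 20 min at room temperature) served as the read-out of viable BJ cells after 40 hours of compound treatment. Responses were scaled between DMSO and 100 uM tamoxifen, and AC50 values were obtained by Hill modeling.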
A short description of experiment [7]: Cell Viability - Jurkat (AID 426;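 active = dose-dependent loss of cell ATP signal giving a full or clear fitted curve, ranked by lower potency value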;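 note: potency is the fitted concentration of half-maximal effect; cells exposed to compound for 40 hours at 37 °C before ATP read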). The following applies: qHTS. Summed up: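 Luminescent ATP read-out (CellTiter-Glo, 20 min at room temperature) after 40 hr compound exposure at 37 °C of Jurkat E6-1 cells, 5000/well. Decreased ATP taken as cytotoxicity; AC50 from standard Hill equation.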
(In general: qHTS replaces the single test concentration by a dilution series.)

Experiment [8] in a line: Cell Viability - Hek293 (AID 427;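 active = compounds whose dose-response curve shows a full or clear partial loss of cell viability, called from curve shape rather than a numeric limit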;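 note: potency is the fitted concentration of half-maximal effect; cells exposed to compound for 40 hours at 37 °C before reading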). The following applies: qHTS. Summed up:
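Luminescent ATP read-out (CellTiter-Glo, 20 min RT) after 40 hr compound exposure at 37 °C in complete medium. Signal normalized to DMSO (basal) and 100 uM tamoxifen (100% inhibition); concentration-response fitted with the standard Hill equation to give AC50.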

A short description of experiment [9]: Cell Viability - MRC5 (AID 434).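 Note: potency is the fitted concentration of half-maximal effect; potency reflects cytotoxicity seen as loss of intracellular ATP.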 Conditions: MRC5 lung fibroblast viability, qHTS. Put shortly:
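Decrease in intracellular ATP, quantified by luciferase light output, reflects compound toxicity toward MRC5 cells exposed for 40 hr in complete culture medium. Concentration-response curves, scaled between DMSO and 100 uM tamoxifen, gave AC50 values.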

Experiment [10] is described as follows: Cell Viability - SK-N-SH (AID 435).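 Note: potency is the fitted concentration of half-maximal effect; compound exposure lasted 40 h at 37 °C.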 The following applies: SK-N-SH neuroblastoma cell viability qHTS. Put shortly: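 SK-N-SH human neuroblastoma cells (1500/well) were exposed to compounds in complete medium for 40 h at 37 °C, and intracellular ATP was then measured by CellTiter-Glo luminescence. AC50 was taken from Hill fits, normalized to DMSO and 100 uM tamoxifen.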

Chain of Cytochrome P450 1A2 (Homo sapiens) (P05177 whole entry, looked up): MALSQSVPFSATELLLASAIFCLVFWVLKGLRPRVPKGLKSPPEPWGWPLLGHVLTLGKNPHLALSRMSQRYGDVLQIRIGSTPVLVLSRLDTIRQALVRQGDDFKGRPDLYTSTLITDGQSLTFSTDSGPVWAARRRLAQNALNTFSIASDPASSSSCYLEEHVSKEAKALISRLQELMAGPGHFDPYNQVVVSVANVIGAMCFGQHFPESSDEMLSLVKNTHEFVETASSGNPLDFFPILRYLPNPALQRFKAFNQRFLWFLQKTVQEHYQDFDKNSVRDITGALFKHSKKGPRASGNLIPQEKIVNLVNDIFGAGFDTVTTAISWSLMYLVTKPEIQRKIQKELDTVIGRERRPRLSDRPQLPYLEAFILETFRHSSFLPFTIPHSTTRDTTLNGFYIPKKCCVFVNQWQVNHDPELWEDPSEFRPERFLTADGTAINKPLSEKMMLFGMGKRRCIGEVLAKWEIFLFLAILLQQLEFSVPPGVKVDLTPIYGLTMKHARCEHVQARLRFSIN
Chain of Lysosomal acid glucosylceramidase (Homo sapiens) (P04062 whole entry, looked up): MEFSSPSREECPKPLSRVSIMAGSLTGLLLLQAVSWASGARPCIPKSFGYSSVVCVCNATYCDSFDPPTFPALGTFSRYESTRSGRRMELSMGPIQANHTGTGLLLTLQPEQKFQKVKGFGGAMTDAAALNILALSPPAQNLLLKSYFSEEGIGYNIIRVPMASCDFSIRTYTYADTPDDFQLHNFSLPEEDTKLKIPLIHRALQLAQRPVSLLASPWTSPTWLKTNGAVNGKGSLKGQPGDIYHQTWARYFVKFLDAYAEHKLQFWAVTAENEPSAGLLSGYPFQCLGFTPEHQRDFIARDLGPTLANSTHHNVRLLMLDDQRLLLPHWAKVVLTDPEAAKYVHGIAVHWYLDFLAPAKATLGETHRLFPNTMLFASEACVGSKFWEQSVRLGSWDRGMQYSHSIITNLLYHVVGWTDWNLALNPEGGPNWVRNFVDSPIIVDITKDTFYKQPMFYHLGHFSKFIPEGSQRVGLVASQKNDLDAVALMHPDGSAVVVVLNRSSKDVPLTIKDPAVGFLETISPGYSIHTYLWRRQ

As to `CN(C)CCCN1c2ccccc2C(C)(C)c2ccccc21`, the Potency is > 11.4 µM (inactive) in [1] and 5.01 µM (active) in [2]. In addition, the compound was called inactive in [3].
Consider `O=C(O)CC/C=C\CC[C@H]1[C@@H](N2CCCCC2)[C@@H](O)C[C@@H]1OCc1ccc(-c2ccccc2)cc1`, for which, in experiment [2], the Potency result was “inactive”.
Take `CC(=O)OCC(=O)[C@@]12OC3(CCCC3)O[C@@H]1C[C@H]1[C@@H]3CCC4=CC(=O)C=C[C@]4(C)[C@@]3(F)[C@@H](O)C[C@@]12C`: the outcome in experiment [4] and in [3] was inactive.
On to `CN=C(NC#N)Nc1ccc(C2=NNC(=O)C[C@@H]2C)cc1`, for which the outcome in [4] and in experiment [3] was inactive. Also, the Potency result in experiment [2] was “inactive and 39.8 µM (active)”. In addition, in experiment [5] (at 38 µM (top of the series)), the activity change, negative = inhibition is -1.21% (inactive).
For `Nc1ccn([C@H]2CS[C@@H](CO)O2)c(=O)n1`, the Potency in experiment [6], in experiment [7], in experiment [8], in [9] and in [10] was > 92 µM (inactive) in each case.
Regarding `O=C1CSC2(CCN(CCCN3c4ccccc4Sc4ccc(Cl)cc43)CC2)N1`, the result in [4] and in experiment [3] was inactive. In experiment [2], the Potency was 3.16 µM (active).
On to `CCOC(C)=O`, for which the Potency in experiment [6], in experiment [7], in experiment [8], in [9] and in experiment [10] was > 92 µM (inactive) in each case.
On to `CCCCCCCC/C=C\CCCCCCCC(=O)O`, for which the Potency in experiment [6], in experiment [7], in experiment [8], in experiment [9] and in experiment [10] was > 92 µM (inactive) in each case.
In the case of `CC1(C)S[C@@H]2[C@H](NC(=O)[C@@H](NC(=O)N3CCNC3=O)c3ccccc3)C(=O)N2[C@H]1C(=O)O`, the result in experiment [4] and in experiment [3] was inactive. Besides, the Potency result in experiment [2] is “inactive”. The activity change, negative = inhibition in [5] (at 17.2 µM (top of the series)) is -13.7% (inactive).
`CCCCC/C=C\C/C=C\CCCCCCCC(=O)O`: the Potency in experiment [6], in experiment [7], in experiment [8], in experiment [9] and in experiment [10] was > 92 µM (inactive) throughout.
Consider `CC(Cc1ccc(O)c(O)c1)C(C)Cc1ccc(O)c(O)c1` (centres undefined), for which the result in experiment [3] was inactive.
As to `COC(=O)CCC(=O)CN`, the outcome in experiment [4] and in experiment [3] was inactive.
On to `IC(I)I`, for which the Potency in [6], in experiment [7], in experiment [8], in experiment [9] and in experiment [10] was > 92 µM (inactive) throughout.
With `Cc1cc(C(=O)NNCc2ccccc2)no1`, the result in experiment [4] and in experiment [3] was inactive. Besides, the Potency in experiment [2] was 12.6 µM (active). Further, in experiment [5] (at 17.2 µM (top of the series)), the activity change, negative = inhibition was 11.8% (inactive).
